ATXN2 expr inh: reduces ATXN2 reporter expression in HEK-293 cells; HEK-293 ATXN2-luciferase reporter, luminescence, 24 h; Potency, µM (series often up to 57 µM), for inactives: top-dose activity change, negative = inhibition, most hits filed as inhibitors; 360,000 tested, 0.72% active; AID 1745845; note: potency is the fitted concentration of half-maximal effect; % is set by controls: 0 for no effect and ±100 for the full control effect; nearly all actives have a fitted effect of over 55% in size
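qHTS (up to 57 uM final) was run with 24 h compound exposure of reporter cells at 37 °C. Each well was multiplexed: SteadyGlo luminescence measured ATXN2-luciferase expression after a fluorogenic Gly-Phe-AFC viability readout (25 uM final).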
Nrf2 inh: inhibitors of Nrf2 signaling. Potency, µM (highest dose often 46 µM), for the others: at the highest dose activity change, negative = inhibition, usual class: inhibitors. 360,000 tested, 2.1% active. A549 ARE-Fluc reporter, luciferase luminescence, 18-24 h; note: potency is the fitted concentration of half-maximal effect; % is set by controls: 0 for no effect and ±100 for the full control effect; nearly all actives have a fitted effect of over 60% in size
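A549 ARE_Fluc cells (5000/well, 5% FBS OPTI-MEM) pre-incubated 2 h, then treated with compounds 18-24 h at 37C/5% CO2 in concentration-response. CellTiter-Fluor viability read first; BugLite luciferase luminescence after 15 min at room temperature gives Nrf2 activity.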
A549 tox: kills or reduces viability of A549 cells in Nrf2 counter-screen. A549 ARE-Fluc cells, CellTiter-Fluor viability, 18-24 h. Potency, µM (titrated, usually from 46 µM), without a hit: at the highest dose activity change, negative = cytotoxicity, actives largely listed as inhibitors. 390,000 tested, 0.16% active. AID 504648; note: potency is the fitted concentration of half-maximal effect; % is set by controls: 0 for no effect and ±100 for the full control effect
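A549 ARE_Fluc cells in 5% FBS OPTI-MEM were exposed to compounds in concentration-response for 18-24 h at 37 deg C. Viability was read by CellTiter-Fluor fluorescence (Ex 405/Em 525) after 30 min, before the luciferase read.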
Nrf2 activator: Nrf2 pathway activation; AREc32 ARE-luciferase reporter (MCF7-derived line), luminescence, 24 h; Potency, µM (titrated, usually from 46.1 µM), for inactives: at the top dose activation, hits mostly activators; AID 624171; 410,000 tested, 0.31% active; note: potency is the fitted concentration of half-maximal effect; % of control where 0% means no effect; nearly all actives have a fitted effect of over 65% in size
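Luminescent ARE reporter assay in AREc32_Fluc cells: overnight plating at 37 deg C, 24 hr compound incubation, Steady-Glo added, 30 min RT before reading.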
S2 tox: viability counter-screen for ATXN expression inhibitors. 400,000 tested, 0.49% active. S2 cells (HEK-293 line with an ATXN2-luciferase reporter) viability, CellTiter-Fluor protease fluorescence, 24 h. AID 651635. Potency, µM (highest dose often 56.7 µM), most hits filed as cytotoxic; note: potency is the fitted concentration of half-maximal effect; nearly all actives have a fitted effect of over 40% in size
SK-N-SH 3D tox: reduced viability of SK-N-SH 3D spheroids, orthogonal test; shares compounds with ATXN2 expr inh; Potency, µM (titrated, usually from 30.7 µM), actives largely listed as inhibitors; SK-N-SH 3D spheroid viability, PI/Hoechst imaging, 72 h; AID 1347135; 65 tested, 70% active
SJ-GBM2 3D tox: SJ-GBM2 spheroid viability loss, orthogonal 3D screen | shares compounds with ATXN2 expr inh | SJ-GBM2 3D spheroid viability, PI/Hoechst imaging, 72 h | Potency, µM (series often up to 30.7 µM), actives largely listed as inhibitors | 65 tested, 80% active | AID 1347136
Daoy spheroid: kills Daoy spheroids in orthogonal 3D test; shares compounds with ATXN2 expr inh; Daoy 3D spheroid viability, PI/Hoechst imaging, 72 h; Potency, µM (series often up to 30.7 µM), usual class: inhibitors; 65 tested, 50% active
TC32 3D casp: TC32 spheroid caspase-3/7 activation, orthogonal screen; shares compounds with ATXN2 expr inh; TC32 3D spheroids, caspase-3/7 fluorescence imaging, 24 h; Potency, µM (doses to about 30.7 µM), usual class: inhibitors; 65 tested, 30% active; AID 1347138
TC32 3D tox: reduced viability of TC32 3D spheroids, orthogonal test; shares compounds with ATXN2 expr inh; TC32 3D spheroid viability, PI/Hoechst imaging, 72 h; Potency, µM (top dose mostly 30.7 µM), most hits filed as inhibitors; 65 tested, 60% active; AID 1347139
MG63 spheroid: kills MG-63 (6-TG R) spheroids in orthogonal 3D test; MG-63 (6-TG R) 3D spheroid viability, PI/Hoechst imaging, 72 h; Potency, µM (highest dose often 30.7 µM), hits mostly inhibitors; 65 tested, 50% active; AID 1347140; shares compounds with ATXN2 expr inh
RD 3D tox: RD 3D spheroid viability loss; Potency, µM (series often up to 30.7 µM), hits mostly inhibitors; 65 tested, 50% active; RD rhabdomyosarcoma 3D spheroid viability, PI/Hoechst imaging, 72 h; shares compounds with ATXN2 expr inh
* = called active by the depositor; i = inactive; ? = inconclusive; . = no result shown; [ ] = dose if it differs, or a comment. An excerpt weighted towards active compounds, which were near 2.9% of everything screened. Calls come from the whole dose curve; as a rule, active = well fitted curve in the direction sought with a large enough effect; inconclusive = small, poorly fitted or top-dose-only effect, or another doubt; inactive = no such curve, though single readings can be large; an effect the other way counts as inactive or inconclusive.

SMILES	ATXN2 expr inh	Nrf2 inh	A549 tox	Nrf2 activator	S2 tox	SK-N-SH 3D tox	SJ-GBM2 3D tox	Daoy spheroid	TC32 3D casp	TC32 3D tox	MG63 spheroid	RD 3D tox
C[C@]1(c2nc3c(C(N)=O)cccc3[nH]2)CCCN1	12%	.	.	.	.	4.6µM*	4.1µM*	?	i	?	?	i
COC(=O)Nc1nc2ccc(C(=O)c3ccc(F)cc3)cc2[nH]1	-10%	.	.	.	.	1µM*	0.91µM*	?	?	2µM*	?	?
CCN1CCN(C(=O)c2ccc3c(c2)N(Cc2cccc(Cl)c2)C(=O)c2ccccc2S3=O)CC1 (stereo unspecified)	.	.	7%	0%	.	.	.	.	.	.	.	.
COc1cccc(OC)c1C(=O)Nc1cccc(-c2ccc3nncn3n2)c1	20%	8%	-4%	2%	i	.	.	.	.	.	.	.
O=C1COc2cc(S(=O)(=O)CCC(=O)N3CCN(c4ccccc4)CC3)c(Cl)cc2N1	-13%	15%	4%	-1%	i	.	.	.	.	.	.	.
Nc1nc2c(ncn2COCCO)c(=O)[nH]1	-3%	-8%	1%	-1%	i	5.7µM*	5.1µM*	?	i	?	?	i
Cc1ccc(NC(=O)CSc2ncnc3c2sc2ccccc23)cc1C	10%	.	10%	0%	i	.	.	.	.	.	.	.
CCOC(=O)N1CCN(C(=O)c2ccc3c(=O)n(Cc4ccc(Cl)cc4)c(=S)[nH]c3c2)CC1	-16%	?	-8%	1%	i	.	.	.	.	.	.	.
CC(=O)O[C@H]1C(=O)[C@@]2(C)[C@H]([C@H](OC(=O)c3ccccc3)[C@]3(O)C[C@H](OC(=O)[C@H](O)[C@@H](NC(=O)c4ccccc4)c4ccccc4)C(C)=C1C3(C)C)[C@]1(OC(C)=O)CO[C@@H]1C[C@@H]2O	-24%	7%	-8%	1%	?	0.14µM*	0.01µM*	0.14µM*	?	0.014µM*	?	0.057µM*
Cn1cc(CNCC2CCN(c3ncc(C(=O)NO)cn3)CC2)c2ccccc21	61%	.	.	.	.	0.02µM*	0.026µM*	0.18µM*	?	0.064µM*	0.72µM*	0.32µM*
COc1cccc2c1C(=O)c1c(O)c3c(c(O)c1C2=O)C[C@@](O)(C(=O)CO)C[C@@H]3O[C@H]1C[C@H](N)[C@H](O)[C@H](C)O1	0.32µM*	?	-22%	-2%	4µM*	0.18µM*	0.29µM*	2.9µM*	1µM*	0.32µM*	4.1µM*	2.6µM*
CC(C)(C)NC(=O)C1Cc2ccccc2CN1S(=O)(=O)c1ccc(F)cc1 (stereo unspecified)	-1%	3%	-10%	3%	i	.	.	.	.	.	.	.
CC(C)(C)NC(=O)[C@H]1CN(Cc2cccnc2)CCN1C[C@@H](O)C[C@@H](Cc1ccccc1)C(=O)N[C@H]1c2ccccc2C[C@H]1O	?	.	.	.	.	i	i	i	i	i	i	i
CC(=O)OCC(=O)[C@@]12N=C(C)O[C@@H]1C[C@H]1[C@@H]3CCC4=CC(=O)C=C[C@]4(C)[C@H]3[C@@H](O)C[C@@]12C	-6%	.	.	.	i	i	?	i	i	i	i	i
CCOc1ccc(Nc2ncnc3c2cnn3Cc2ccccc2)cc1	-25%	?	-4%	1%	i	.	.	.	.	.	.	.
CCOc1cc(S(=O)(=O)N2CCN(CC)CC2)ccc1Cl	-23%	.	2%	0%	i	.	.	.	.	.	.	.
Cc1nc2cccnc2n1C1CCN(C(=O)Nc2ccc(Cl)cc2)CC1	15%	.	-15%	7%	i	.	.	.	.	.	.	.
O=C1C(Cl)=C(NCCN2CCOCC2)C(=O)c2ncccc21	9.7µM*	.	.	.	.	3.2µM*	4.6µM*	6.4µM*	i	11µM*	5.1µM*	11µM*
Cc1nc2sccn2c1CN1CCC2(CC1)CC2C(=O)Nc1ccc2c(c1)OCO2 (stereo unspecified)	.	.	.	.	i	.	.	.	.	.	.	.
N#CC1(c2ccc(F)cc2)CCC(=O)CC1	-1%	.	.	.	i	.	.	.	.	.	.	.
CC[C@@H]1C=C(C)C[C@H](C)C[C@H](OC)[C@H]2O[C@@](O)(C(=O)C(=O)N3CCCC[C@@H]3C(=O)O[C@H](C(C)=C[C@@H]3CC[C@H](Cl)[C@H](OC)C3)[C@H](C)[C@@H](O)CC1=O)[C@H](C)C[C@H]2OC	?	.	.	.	.	16µM*	2.3µM*	1.4µM*	i	20µM*	3.6µM*	?
CC(C)C[C@H](NC(=O)[C@H](Cc1ccccc1)NC(=O)c1cnccn1)B(O)O	0.027µM*	.	.	.	50µM*	0.01µM*	0.016µM*	0.032µM*	0.18µM*	0.018µM*	0.081µM*	0.011µM*
CC(=O)O[C@@]12CO[C@H]1C[C@H](O)[C@@]1(C)C(=O)[C@H](O)C3=C(C)[C@@H](OC(=O)C(O)[C@@H](NC(=O)OC(C)(C)C)c4ccccc4)C[C@@](O)([C@@H](OC(=O)c4ccccc4)[C@@H]21)C3(C)C (stereo partly specified)	?	.	.	.	.	0.026µM*	0.0046µM*	2.6µM*	i	?	8.1µM*	?

High-throughput results from PubChem BioAssay.
